TEAD-YAP block = TEAD-YAP interaction inhibition, primary screen, TEAD-YAP interaction inhibitor project, luminescence, HEK-TIYL cells | actives 1.4% (n = 640,000) | inhibition, % at 9.12 µM | TEAD-Gal4/YAP UAS-luciferase luminescence; in the data active = inhibition above about 32%;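 also: 0% = median of test compound wells and 100% = reference inhibitor wells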
GPR151 ag = activators of human GPR151, primary screen, cell-based, PathHunter beta-arrestin, luminescence | G-protein coupled receptor 151 (Homo sapiens), Q8TDV0 | PathHunter beta-arrestin GPR151 cells | activation, % at 11.2 µM | actives 1% (n = 650,000) | AID 1508602, 2020; in the data active = activation above about 4.9%;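 also: 0% = median of compound wells and 100% = cells with positive control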
Target sequence (Q8TDV0 whole entry, looked up): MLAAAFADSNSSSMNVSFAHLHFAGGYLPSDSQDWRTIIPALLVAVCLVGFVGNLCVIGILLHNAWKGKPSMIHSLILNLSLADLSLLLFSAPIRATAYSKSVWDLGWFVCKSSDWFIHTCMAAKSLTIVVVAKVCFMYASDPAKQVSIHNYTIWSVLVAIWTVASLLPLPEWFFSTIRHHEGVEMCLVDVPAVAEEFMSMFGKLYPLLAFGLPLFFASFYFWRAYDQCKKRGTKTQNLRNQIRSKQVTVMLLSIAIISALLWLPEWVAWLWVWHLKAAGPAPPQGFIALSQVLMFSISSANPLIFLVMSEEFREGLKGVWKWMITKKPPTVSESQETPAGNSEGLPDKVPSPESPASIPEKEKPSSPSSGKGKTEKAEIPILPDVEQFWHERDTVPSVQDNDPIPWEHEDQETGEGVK
FBW7 activator = FBW7 E3 ligase activators, primary screen, biochemical, AlphaScreen, human; F-box/WD repeat-containing protein 7 (Homo sapiens), Q969H0; AlphaScreen FBW7–phospho-cyclin E peptide binding, activator screen; normalized activity (activation), % at 26.1 µM; actives 0.13% (n = 650,000); in the data active = normalized activity above about 1.9%;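 also: purified mutant Fbw7 with reduced substrate affinity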
MITF primary = MITF inhibitors, primary screen, biochemical, AlphaScreen, human; Microphthalmia-associated transcription factor (Homo sapiens), O75030; AlphaScreen MITF homodimerization, bead proximity signal; inhibition, % at 2.6 µM; actives 0.91% (n = 650,000); AID 1259374, 2018; in the data active = inhibition above about 50%;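 also: 0% = vehicle wells with protein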
* hit, by the source's call. Shown are actives, neighbours in structure and some others; about 3.4% of the full set was active somewhere.

SMILES	TEAD-YAP block	GPR151 ag	FBW7 activator	MITF primary
O=C1NN(c2ccc(I)cc2)C(=O)/C1=C\c1ccccc1O	0	-1	0	54*
Cc1ccc(/C=C2/SC(=O)NC2=S)o1	-5	1	0	76*
Oc1cccc(-c2cnc3c(Nc4ccccc4)nccn23)c1	3	-3	0	-12
O=[N+]([O-])c1cc2c(cc1C(O)c1nnc(-c3ccccc3)o1)OCO2 (stereo not given)	81*	0	0	16
NC(=O)c1ccsc1NC(=O)/C=C/c1ccccc1	81*	-11	0	-2
CC(C)(C)C(=O)CSc1nc2ccccc2nc1Cc1cccc([N+](=O)[O-])c1	-9	0	0	0
Cc1ccc(-n2nc3c(c2NC(=O)c2ccc(Cl)c([N+](=O)[O-])c2)CS(=O)C3)c(C)c1 (stereo not given)	14	0	0	2
CC1=CC(C)(C)N(S(C)(=O)=O)c2ccc(OS(C)(=O)=O)cc21	1	1	0	7
N#CC1=C(N)Oc2cc3ccccc3cc2C1c1cccnc1 (stereo not given)	48*	-1	0	10
CC[C@]1(O)C[C@H]2CN(CCc3c([nH]c4ccccc34)[C@H](C)[C@H]2c2cc3c(cc2OC)N(C=O)[C@H]2[C@@](O)(C(=O)OC)[C@H](C)[C@]4(CC)C=CCN5CC[C@]32[C@@H]54)C1	56*	2	0	4
CC(=O)NC(C)CCc1ccc(-c2csc(N)n2)cc1 (stereo not given)	36*	-2	0	5
COc1ccc(-c2nc(NCCc3ccc(O)cc3)c3[nH]cnc3n2)cn1	33*	2	0	8
C=CCn1c(C)cc(C(=O)CSc2nnc(N)s2)c1C	39*	-6	0	4
O=C(O)c1ccc(N/N=C/c2c[nH]c3ccccc23)cc1	85*	-6	0	-2
Cc1ccc(C(C)C)c(OCC(O)CN2CCOCC2)c1 (stereo not given)	5	0	0	-14
Clc1ccc(OCc2nc(-c3ccccn3)no2)c(Cl)c1	36*	-5	0	5
COC(=O)c1c(-c2ccc(C)c(C)c2)csc1NC(=O)CCCC(=O)O	33*	0	0	-8
COc1ccc(-c2nc3ccccc3c(=O)n2NCc2ccc(Br)cc2)cc1OC	-17	1	0	2
Cc1cc(Nc2ccccc2C)nc(-n2nc(C)cc2C)n1	70*	-2	0	18
Cc1ccnc(N2CCC(C(=O)Nc3ccccc3Br)CC2)n1	9	-1	2.1*	22
CCOc1ccccc1OCC(=O)N/N=C/c1ccc(O)c([N+](=O)[O-])c1	55*	0	0	0
COc1ccc(-c2cc(=O)c3c(O)cc(OC)cc3o2)cc1	-60	-6	0	24
O=C(Nc1ccc2c(c1)CN(C(=O)c1ccco1)CC2)c1cccc2ccccc12	45*	0	0	3
CCOc1ccc(NC(=O)c2ccc(O)cc2)cc1	64*	-3	1	1
COc1cccc(N2C(=O)/C(=C/c3ccc([N+](=O)[O-])s3)C(=O)NC2=S)c1	7	-2	1	22
SMILES	TEAD-YAP block	GPR151 ag	FBW7 activator	MITF primary
COc1cccc(C2C(C(=O)OC3CCCC3)=C(C)NC3=C2C(=O)CC(c2ccccc2)C3)c1OC (stereo not given)	4	-1	0	-19
Nc1c(C(=O)NCc2ccccc2)nnn1Cc1cccc(C(F)(F)F)c1	48*	0	0	-11
Nn1c(Cn2cnc3ccccc32)n[nH]c1=S	3	0	0	-10
CCOC(=O)C1(Cc2cccc(OC)c2)CCN(Cc2c(C)nc3sccn23)CC1	26	1	0	12
CCOC(=O)c1[nH]c2c(c1C)C(=O)CC(c1ccc(OC)c(OC)c1)C2 (stereo not given)	3	0	0	7
CN1CCN(CC(=O)N2c3ccccc3Sc3ccccc32)CC1	3	2	0	1
O=C(NCCOc1ccccc1)c1cccc(-c2ccccc2)n1	-1	-1	0	15
CC(=O)Nc1cccc(-c2cnc(NCCCc3ccccc3)c3nccn23)c1	93*	-1	0	-2
Cc1nc2sc(C(=O)c3ccccc3)c(N)c2c(C)c1Cl	1	1	0	-22
O=C(Cc1n[nH]c(=O)c2ccccc12)OCC(=O)c1ccc2c(c1)OCCO2	50*	-2	0	3
CCOC(=O)c1c(NC(=O)CSc2nnc(-c3ccccc3)o2)sc2c1CCC2	7	0	0	12
O=C(CC1NCCNC1=O)Nc1ccccc1 (stereo not given)	-1	0	0	-7
COc1cccc(-c2noc(C3CCCN(C(=O)Nc4ccc(C(F)(F)F)cc4)C3)n2)c1 (stereo not given)	-23	0	0	4
COc1ccc(Cc2nnc(Nc3cccc(Cl)c3)[nH]c2=O)cc1	34*	1	0	3
Cc1ccc(C)c(N2C(=O)CN(S(C)(=O)=O)CC2(C)C(=O)NC2CCCCCC2)c1 (stereo not given)	3	0	0	12
O=C(OCCN1C(=O)c2ccccc2C1=O)c1cccc(Br)c1	-2	1	0	-12
Cc1ccnc(NC(c2ccco2)c2c(C)[nH]c3ccccc23)c1 (stereo not given)	38*	0	0	-9
CC(=O)Nc1ccc(Nc2nc(-c3ccccc3)nc3c2ncn3-c2ccsc2)cc1	37*	0	0	-13
CCOc1ccc(-c2cc(C(=O)Nc3cc(=O)n(C)c(=O)n3C)c3ccccc3n2)cc1	76*	-2	0	-26
O=c1[nH]c2ccc(N=Cc3ccc(O)c(O)c3O)cc2[nH]1	-4	0	-1	68*
COc1ccc(CCn2c(C)cc(C(=O)CCl)c2C)cc1	40*	1	0	16
CC1(C)CC(=O)C/C(=N\NC(=O)c2cccc(Cl)c2)C1	-11	1	0	11
CCOC(=O)c1c(NC(=O)c2ccc(S(=O)(=O)N3CC(C)CC(C)C3)cc2)sc2c1CCCC2 (stereo not given)	-7	-1	0	-5
O=C(Nc1cc(=O)[nH]c(=O)[nH]1)c1cc(Br)ccc1Cl	54*	-1	0	14
N#Cc1c(NC(=O)c2cccnc2Cl)oc(-c2ccco2)c1-c1ccco1	0	0	0	22
SMILES	TEAD-YAP block	GPR151 ag	FBW7 activator	MITF primary
O=C1NC(=S)S/C1=C/c1ccc([N+](=O)[O-])o1	15	0	-1	74*
N#CCCCN1CCCC2(C1)NCCc1c2[nH]c2cc(F)ccc12 (stereo not given)	-5	0	-1	-13
NC(=O)c1cnn(-c2ccnc(NC(=O)Cc3ccc(F)cc3)c2)c1	75*	0	0	-17
CCCCSc1nnc(-c2ccc3c(c2)OCO3)n1C	-71	0	2.1*	13
O=C(O)CCN1C(=O)/C(=C\c2ccccn2)SC1=S	26	1	0	8
CCOc1cc(C(=O)Nc2ccc(S(=O)(=O)N3CCCCC3c3cccnc3)cc2)cc(OCC)c1OCC (stereo not given)	14	1	0	2

High-throughput results (PubChem BioAssay)
